IL1B secr inh: inflammasome signaling inhibition, IL-1 beta readout. THP-1 LPS/ATP IL-1B secretion, AlphaLISA, 16 h; active compounds read low. activity change, % at 57.5 µM. actives 4.7% (n = 360,000); in the data active means activity change below about -50%; inconclusive means mostly about -30% to -49%; further: on the % scale 0 is the no-effect control and ±100 the full control effect
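THP-1 cells pretreated 1 hr with compounds (up to 57.5 uM final), then stimulated with LPS (250 ng/mL final) plus ATP (1.25 mM final); secreted IL-1B measured by AlphaLISA after 16 hr, decreased signal indicating inhibition.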
VP16 counter: counter-screen for ROR gamma inhibitors: Gal4-VP16 reporter; Potency, µM (titrated, usually from 53.6 µM), for inactives: top-dose activity, negative = inhibition, actives largely listed as inhibitors; AID 2546; actives 3.5% (n = 310,000); Drosophila S2 Gal4-VP16 UAS-luciferase, luminescence, 20 h;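 further: Gal4-VP16 expression switched on by copper sulfate through the metallothionein promoter; potency means the concentration at half of the fitted maximal effect; on the % scale 0 is the no-effect control and ±100 the full control effect; nearly all actives have a fitted effect of over 50% in size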
SW480 rerep: inducers of DNA re-replication in SW480 colon cancer cells. Potency, µM (highest dose often 46.1 µM), inactives show top-dose re-replication activation, usual class: activators. SW480 DNA re-replication, Hoechst DNA content imaging, 48 h. actives 1.8% (n = 340,000); further: potency means the concentration at half of the fitted maximal effect; % of control where 0% means no effect; nearly all actives have a fitted effect of over 55% in size
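Treated cells incubate 48 hr (37 C, 5% CO2), are stained 40 min with Hoechst, and nuclear fluorescence is enumerated; a rise in nuclei with high DNA signal marks re-replication.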
MCF10A rerep: inducers of DNA re-replication in MCF 10A breast cells | MCF 10A DNA re-replication, Hoechst nuclear intensity, 48 h | actives 2.9% (n = 350,000) | Potency, µM (titrated, usually from 46.1 µM), inactives show top-dose activity, positive = re-replication, actives largely listed as activators; further: potency means the concentration at half of the fitted maximal effect; % of control where 0% means no effect; nearly all actives have a fitted effect of over 50% in size
RORgamma inh: inhibitors of mouse ROR gamma transcriptional activity | Drosophila S2 Gal4-RORgamma UAS-luciferase reporter, 20 h | Potency, µM (highest dose often 53.6 µM), inactives show top-dose activity change, negative = inhibition, usual class: inhibitors | AID 2551 | actives 5.4% (n = 310,000) | P51450; further: potency means the concentration at half of the fitted maximal effect; on the % scale 0 is the no-effect control and ±100 the full control effect; nearly all actives have a fitted effect of over 60% in size
Target sequence (P51450 whole entry, looked up, the tested form may be a part): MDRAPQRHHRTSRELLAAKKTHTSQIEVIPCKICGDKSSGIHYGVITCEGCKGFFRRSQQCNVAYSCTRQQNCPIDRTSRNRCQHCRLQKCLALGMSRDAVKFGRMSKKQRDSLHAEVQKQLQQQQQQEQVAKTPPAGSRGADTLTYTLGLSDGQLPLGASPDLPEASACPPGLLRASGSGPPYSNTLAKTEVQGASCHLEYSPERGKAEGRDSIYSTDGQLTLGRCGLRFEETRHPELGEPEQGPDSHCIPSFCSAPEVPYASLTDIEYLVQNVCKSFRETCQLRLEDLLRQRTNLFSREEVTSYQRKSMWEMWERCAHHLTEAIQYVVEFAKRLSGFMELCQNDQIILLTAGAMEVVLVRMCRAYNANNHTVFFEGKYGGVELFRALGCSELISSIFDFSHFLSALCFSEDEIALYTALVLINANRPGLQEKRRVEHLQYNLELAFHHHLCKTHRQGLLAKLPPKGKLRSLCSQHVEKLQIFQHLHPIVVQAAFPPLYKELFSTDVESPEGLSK
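Using a luciferase readout, inhibitors were identified by reduced reporter activity in Drosophila cells coexpressing a copper-inducible Gal4–ROR gamma fusion and UAS-driven Photinus luciferase, incubated 20 hr after 700 uM copper sulfate.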
* marks the source's active call; other numbers are inactive results; u = inconclusive; x = not tested or not shown; [ ] = remark or other dose. Most compounds without a hit are left out; they make up all but 11% or so of the library. Unless noted, the call rests on the fitted dose curve; in most records, active means well fitted curve in the direction sought with a large enough effect; inconclusive means small, poorly fitted or top-dose-only effect, or another doubt; inactive means no such curve, though single readings can be large; an effect the other way counts as inactive or inconclusive.

SMILES	IL1B secr inh	VP16 counter	SW480 rerep	MCF10A rerep	RORgamma inh
CCc1nc2c(OCc3c(C)noc3C)cccn2c1N(C=O)Cc1ccccc1	0	x	x	x	x
CC(=O)OCCBr	x	-5%	x	x	0%
C[C@@H]1/C=C\CC(=O)OC[C@H]2O[C@@H](C=C[C@@H]2O)[C@H](C)/C=C\CC(=O)OC1	x	-7%[10 µM]	x	x	-14%[10 µM]
Oc1ccc(CNc2ccc(F)cc2)c2cccnc12	-3	u	u	23µM*	11µM*
CCOC(=O)Cn1c(C(F)(F)F)nc2nc(Cl)c(Cl)nc21	-92*	x	u	u	x
Cc1ccccc1NC(=O)COC(=O)COc1ccc2ccc(=O)oc2c1	-24	x	x	x	x
CC1C/C(=N/N=C2/NC(=O)CS2)CC(C)(C)C1 (stereo not given)	7	5µM*	-2%	0%	2.2µM*
CCOC(=O)/C(C(N)=NCC(C)C)=C(/O)c1ccccc1	-81*	22%	3%	12%	38%
COc1ccc(C)cc1N(CC(=O)NCCSCc1ccco1)S(=O)(=O)c1ccc(C)cc1	-25	-16%	u	u	8%
COc1ccc(/C=N/NC(=S)Nc2cccc(C(=O)O)c2)cc1	3	11µM*	-9%	-4%	3.5µM*
Cc1nonc1CN(C)C(=O)CC1C(=O)NCCN1Cc1ccccc1F (stereo not given)	-3	4%	-3%	0%	-14%
O=S(=O)(CC(CN1CCCCC1)N1CCCCC1)c1ccc2ccccc2c1 (stereo not given)	-97*	u	u	u	13µM*
O=[N+]([O-])/C=C/c1cn(Cc2ccccc2)c2ccccc12	-70*	-10%	u	u	14%
O=[N+]([O-])c1ccccc1N/N=C\c1ccccc1F	30	8%	21µM*	5%	9%
Cc1ccc(Oc2nc3ccccn3c(=O)c2/C=C(\C#N)C(=O)NC2CCS(=O)(=O)C2)cc1 (stereo not given)	-25	-3%	u	8.2µM*	u
COc1cccc([C@@H]2Oc3ccc(OC)cc3C[C@H]2OC(=O)Nc2cc(OC)c(OC)c(OC)c2)c1	x	2%	x	x	-3%
Cc1ccsc1/C=N\NC(=O)c1cc(C(C)(C)C)[nH]n1	-12	20µM*	13%	1%	10µM*
O=C(CSc1ncnc2[nH]ncc12)Nc1cccc(Oc2ccccc2)c1	-90*	8%	4%[1.84 µM]	17%	-7%
COC1C(O)COC1/C=C/c1ccccc1 (stereo not given)	x	-1%[10 µM]	x	x	-3%[10 µM]
Cn1c(/C(C#N)=C(\O)CN2CCN(Cc3ccccc3)CC2)nc2ccccc21	-10	22µM*	2%	-2%	5.6µM*
CCCCn1c(/N=C/c2c[nH]c3ccccc23)nc2ccccc21	-52*	u	18µM*	12µM*	u
O=C(CN1CCCc2ccccc21)N/N=C/c1ccccc1O	40	0.32µM*	u	8%	0.25µM*
Fc1ccc(/C=C2\CCCC3=C2NC(=S)NC3c2ccc(F)cc2)cc1 (stereo not given)	x	u	-10%	-2%	8.9µM*
C=CCNC(=O)/C(C#N)=C/c1ccc(SC)cc1	-57*	11%	0%	2%	-2%
CO[C@H]1COC(=O)[C@H](C)NC(=O)C/C=C\[C@@H](C)[C@@H](NS(=O)(=O)c2ccc(C)cc2)COC(=O)[C@H](OCc2ccccc2)/C=C\[C@@H]1C	x	1%[10 µM]	x	x	-9%[10 µM]
SMILES	IL1B secr inh	VP16 counter	SW480 rerep	MCF10A rerep	RORgamma inh
COC(=O)c1cn(-c2ccccc2)nc1-c1ccc(OC)c(OC)c1	11	-10%	7%	4%	11%
Cc1nc(NC(=O)c2ccco2)sc1-c1csc(Nc2ccc(Cl)cc2)n1	-9	-7%	-1%	4%	24%
COc1ccc(OC)c(NC(=O)CCNS(=O)(=O)c2ccc3c(c2)CC(C)N3C(C)=O)c1 (stereo not given)	10	x	x	x	x
O=C(CNC(=O)c1ccco1)N=Nc1c(O)n(CCc2ccccc2)c2ccccc12	128	-4%	1.8µM*	u	0%
CCN(CC)c1ccc(NC(=O)c2ccccc2F)cc1	16	-30%	18µM*	u	-12%
CC(C)(C)OC(=O)NNC(=O)c1ccc(Cl)cc1	7	-5%	-4%	-5%	-4%
O=C(NC(c1ccc(-c2ccccc2)cc1)c1cnccn1)C1CCN(CCCOc2ccccc2)CC1 (stereo not given)	-21	x	x	x	x
O=C(c1ccc2c(=O)n(C3CCCC3)c(=S)[nH]c2c1)N1CCCCCC1	2	1µM*	-3%	-1%	1.3µM*
CCCCNC(=O)c1cc2c(=O)n3cccc(C)c3nc2n(Cc2ccncc2)c1=N	-23	-11%	-1%	18%	4%
Cn1nnc(NC(=S)NC(=O)c2ccc(-c3ccc(Br)cc3)o2)n1	-13	5µM*	-1%	-12%	0.71µM*
NC(=O)c1cccc(-c2coc3c(C(=O)NCc4ccccc4)cccc23)c1	-22	x	x	x	x
CCN(CC)CCCN(Cc1cc2cc(OC)ccc2[nH]c1=O)C(=O)Nc1ccccc1	-4	3%	-1%	-2%	1%
COc1ccc(CN(C)CCCn2cnc3c(SC)ncnc32)cc1OC	7	x	x	x	x
Cc1nc(CN2CCN(C(=O)NC3(c4ccccc4)CC3)CC2)cs1	-17	2%	-2%	6%	3%
O=S(=O)(Nc1cccc2cccnc12)c1ccccc1O	x	3.2µM*	x	x	2µM*
O=C(C1CCC1)N1CCc2cc(S(=O)(=O)Nc3ccc4c(c3)OCCO4)ccc21	u	20µM*	-3%	3%	u
CCCCNC(=O)C1c2ccccc2OCC(=O)N1Cc1ccc2c(c1)OCO2 (stereo not given)	12	x	x	x	x
CCCCCn1c(=O)c2ccccc2n2c(CCl)nnc12	-100*	7%	u	u	-27%
COc1cc(OC)cc(C(=O)NCC2CCCN(Cc3cccc(C(C)=O)c3)C2)c1 (stereo not given)	8	2%	-37%	17%	7%
COc1ccc(OC)c(NC(=S)N2c3ccccc3CC2C)c1 (stereo not given)	13	-1%	5%	u	36%
Cn1c(=O)c2c(-c3ccccc3)n(-n3cnnc3)cc2n(C)c1=O	-17	u	u	11%	18µM*
O=C(NC1CCCCCC1)c1ccc(Cl)c(S(=O)(=O)N2CCOCC2)c1	-9	2%	u	u	43%
O=C(CN1CCN(S(=O)(=O)c2ccc(F)cc2)CC1)Nc1ccc(Cl)c(C(F)(F)F)c1	-60*	u	u	u	u
CC1CCCN(S(=O)(=O)c2ccc(C(=O)Nc3nnc(C4CC4)o3)cc2)C1 (stereo not given)	83	1µM*	u	9%	0.22µM*
COc1ccc(C(=O)/C(=C\c2sccc2C)c2nc3ccccc3o2)cc1	x	0%	0%	3%	-41%
Cc1ccc(C(=O)NCC(=O)NCC(=O)OCc2ccc(Cl)cc2)cc1	-98*	-16%	-2%	3%	u

Screens deposited in PubChem by National Center for Advancing Translational Sciences (NCATS).
